According to PubChem BioAssay AID435019 (Southern Research Specialized Biocontainment Screening …, 2010):
Hit rate of the full screen: of about 2,300 compounds, about 1,200 (52%) were called active. How the calls were made is not given here. So high a share suggests a set chosen from earlier hits. Some of the results follow. Results with a measured potency or affinity are listed apart.

experiment: mammalian cell cytotoxicity, dose response, cytotoxicity control for M. tuberculosis inhibitor project (AID 435019); conditions: cytotoxicity counter-screen; series mostly up to 40 µM; viability: at the top concentration;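 further: 0% = background wells and 100% = vehicle-treated cells; lower values mean fewer viable cells so more cytotoxicity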

Structure (SMILES) | viability
CCOC(=O)COc1ccc2c(c1)C(=O)CC(C)(c1cccnc1)O2 (centres undefined) | 102% (inactive)
Nc1ccc2oc(-c3cccs3)nc2c1 | 95.4% (inactive)
CCOC(=O)c1ccc(N=C(CC)c2c(O)n(C)c(=O)n(C)c2=O)cc1 | 90.3% (inactive)
COc1cc(C)ccc1OCCOc1c(C)cc(Cl)cc1Cl | 86.2% (inactive)
C=CCc1cc(C)ccc1OCCCC(C(=O)OCC)C(=O)OCC | 97.1% (inactive)
C[Se]C[C@@H](N)C(=O)O | 101% (inactive)
Cc1nc2sccn2c1-c1nc(-c2cc3ccccc3o2)cs1 | 86.8% (inactive)
Cc1ccc(NC(=O)COC(=O)CCc2c[nH]c3ccccc23)cc1[N+](=O)[O-] | 92.4% (inactive)
C[C@@H]1CN([C@H](C)CO)C(=O)c2cc(NC(=O)Nc3ccc(C(F)(F)F)cc3)ccc2O[C@H]1CN(C)S(=O)(=O)c1cccs1 | 91.9% (inactive)
CCOC(=O)CSc1cc(=O)n(C)c2cc(Cl)ccc12 | 96.9% (inactive)
O=C(CSc1nc2ccccc2[nH]1)N1c2ccccc2Sc2ccccc21 | 81.8% (inactive)
O=c1cc(O)c2sc3nc(-c4cccnc4)cc(C(F)(F)F)c3c2[nH]1 | 92.6% (inactive)
CC(C)c1ccc(-c2nn(-c3ccccc3)cc2C(=O)NCC2CCCO2)cc1 (centres undefined) | 86.4% (inactive)
COc1ccc(-c2cn3cc([N+](=O)[O-])ccc3n2)cc1OC | 96.1% (inactive)
C=CCOc1ccc(/C=N/O)cc1Cl | 84.8% (inactive)
O=C(Nc1cccc(Cl)c1)N1CCN(C/C=C/c2ccccc2)CC1 | 84.9% (inactive)
Cc1ccc(/C=C/S(=O)(=O)NCC(=O)OCC(=O)Nc2c(F)cccc2F)cc1 | 91.2% (inactive)
CC1(C)c2cc(Cl)ccc2-n2c1cc(O)c(-c1ccccc1)c2=O | 88.4% (inactive)
O=c1[nH]c(CSc2cccc[n+]2[O-])nc2ccccc12 | 93.4% (inactive)
O=C(OCc1ccccc1)/C(=C(\O)c1ccccc1Br)c1ccc(-c2ccccc2)cn1 | 89.2% (inactive)
CCCc1cc(=O)[nH]c(SCC(=O)N2CCCC2=O)n1 | 95.3% (inactive)
Cc1nc2ccc(OC(=O)c3ccccc3)cc2s1 | 86.3% (inactive)

Structure (SMILES) | viability
Clc1ccc(-c2ccc(C=Nc3ccc(N4CCOCC4)cc3)o2)c(Cl)c1 | 95.9% (inactive)
CC(C)OC(=O)CSc1nc2ccccc2s1 | 95.2% (inactive)
O=C(CSc1nc2ccccc2nc1N1CCOCC1)N1CCN(c2ccccc2)CC1 | 89.7% (inactive)
C1=C(c2c[nH]c3ccccc23)CCNC1 | 88.5% (inactive)
COc1ccc(N2CN=C3SCC(=O)N3C2)cc1 | 99.6% (inactive)
Nc1ccc(CCc2ccc(N)cc2)cc1 | 93.5% (inactive)
CCn1nnc(-c2ccc(N)cc2)n1 | 94.1% (inactive)
Cc1cc2cc(CNC(=O)NC3CCCCC3)ccc2[nH]1 | 89% (inactive)
O=C(/C=C/c1ncc(C(F)(F)F)cc1Cl)OCc1ccccc1 | 100% (inactive)
Cc1ccc(-c2nnc(NCc3nc4ccccc4[nH]3)c3ccccc23)cc1S(=O)(=O)N1CCCCC1 | 81.5% (inactive)
Cc1ccc(NC(=O)COc2ccc(-n3ccnc3)cc2)cc1Cl | 98% (inactive)
CCNCC(=O)N1c2ccccc2CCc2ccc(NC(=O)OC(C)C)cc21 | 82.4% (inactive)
CCc1c(C)sc(NC(=S)N2CCN(CC)CC2)c1C(=O)OC | 83.2% (inactive)
COC(=O)c1c(NC(=O)C(=O)N2CCCC2)sc2c1CC(C)(C)OC2 | 89.7% (inactive)
Cc1ccc(N=Nc2c(C)[nH]n(C(N)=S)c2=O)cc1 | 83.6% (inactive)
O=C1NCCC/C1=N\Nc1ccc(Br)cc1 | 94.1% (inactive)
COC(=O)CNC(=O)CSc1nc2sc(-c3ccccc3)cc2c(=O)n1-c1ccccc1 | 90.4% (inactive)
Cc1ccc(NC(=O)c2sccc2-n2cccc2)c(C)c1 | 93.2% (inactive)
CCCCCCCCCCOC(=O)Cn1c(COc2ccc(Cl)cc2)[n+](C)c2ccccc21 | 93.5% (inactive)
Nc1nonc1C(=O)NCCNCc1c(OCc2ccccc2F)ccc2ccccc12 | 94% (inactive)
Cn1ccnc1C(O)c1cc(C(C)(C)C)c(O)c(C(C)(C)C)c1 (centres undefined) | 89% (inactive)
C(=N\Nc1nc(-c2ccccc2)cs1)/c1ccncc1 | 88.6% (inactive)

Structure (SMILES) | viability
Cc1cccc(NC(=O)CCSc2nnc(Cc3ccccc3)o2)c1 | 99.5% (inactive)
COC(=O)c1cccc(OC(N)=O)c1 | 97.2% (inactive)
c1ccc(Cn2c3ccccc3c3nnc(SCCN4CCCCC4)nc32)cc1 | 88.8% (inactive)
CC(=O)c1c(C)n(C)c2ccc(OC(=O)c3ccc([N+](=O)[O-])cc3)cc12 | 93.6% (inactive)
COC(=O)CSc1ncnc2c1cnn2-c1ccc(C)cc1C | 97.7% (inactive)
CCc1n[nH]c(=S)n1/N=C/c1ccc(-c2ccc(Br)cc2)o1 | 85.9% (inactive)
NC(=S)N/N=C/c1ccc(-c2ccccc2)o1 | 95.2% (inactive)
Cc1onc(-c2ccccc2Cl)c1C(=O)Oc1cccc2cccnc12 | 84.4% (inactive)
CCOC(=O)c1ccc(-c2c(-c3ccc4c(c3)OCO4)noc2C)cc1F | 85.7% (inactive)
O=c1c(C=Nc2ccc(Oc3ccccc3)cc2)c[nH]n1-c1cccc(Cl)n1 | 94.6% (inactive)
Cc1nc2scc(-c3cccs3)c2c(=O)n1-n1cccc1 | 94.5% (inactive)
O=C(O)/C=C/C(=O)Nc1ccc(-c2ccccc2)cc1 | 102% (inactive)
Cc1ccc(S(=O)(=O)CNC(=S)c2ccc3ccccc3c2)cc1 | 87% (inactive)
O=[N+]([O-])c1cc(C=Nc2ccc3ccccc3c2)ccc1Br | 102% (inactive)
Cc1ccc(N2CCN(C(=O)c3cn(CC4CCCCC4)nn3)C(C)C2)cc1 (centres undefined) | 85.7% (inactive)
O=c1c2ccccc2nc(/C=C/c2ccccc2)n1-c1ccc(O)cc1 | 81.8% (inactive)
CCCC1CCC(C(=O)Nn2c(C)nc3ccccc3c2=O)CC1 (centres undefined) | 82.5% (inactive)
Cc1ccc2[nH]c(C(=O)NN=C3CCCCC3)c(-c3ccccc3)c2c1 | 88.9% (inactive)
CCc1cc(C(=O)Nc2ccc(C)cc2Br)cs1 | 92.9% (inactive)
C/C(=N\NC(=O)COc1ccc(C)cc1Br)c1cc([N+](=O)[O-])cs1 | 91.1% (inactive)
COc1ccccc1N1C(=O)NC(=O)/C(=C/c2ccc([N+](=O)[O-])s2)C1=O | 92.6% (inactive)
Cc1cccc(CSc2nc3c(c(-c4cccs4)c2C#N)CN(C)CC3)c1 | 95.7% (inactive)

Structure (SMILES) | viability
CCCCCCOc1ccc(/C=C/C(=O)N2CCOCC2)cc1OC | 87% (inactive)
COc1cc(/C=N/NC(=O)COc2ccc(C)cc2)ccc1OC(=O)c1cccs1 | 99.4% (inactive)
CC[N+](C)(CC)CCCCOc1ccc2c(c1)C(=O)c1cc(OCCCC[N+](C)(CC)CC)ccc1-2 | 98.3% (inactive)
CCCOc1ccc(-c2cnc(SCC(N)=O)nc2N)cc1 | 94.2% (inactive)
O=C(/C=C/c1ccco1)Oc1ccc(C(=S)N2CCOCC2)cc1 | 92.7% (inactive)
COc1ccc(NC(=O)NC(C)C2CC3CCC2C3)cc1 (centres undefined) | 88.8% (inactive)
Nc1ccc(-c2nc3nc(N)nc(N)c3nc2-c2ccc(N)cc2)cc1 | 86.7% (inactive)
CN1CCN(C(=O)/C=C/c2cn(-c3ccccc3)nc2-c2ccc3c(c2)OCCO3)CC1 | 91.2% (inactive)
Cc1ccc(C(=O)COC(=O)C2CC(=O)N(c3nc(-c4ccccc4)cs3)C2)cc1C (centres undefined) | 87.5% (inactive)
CCCCCCCCCCCCCCCC(=O)NCCO | 98.4% (inactive)
CCCCCCCCNC(=O)CCNC(=O)c1ccc(C(C)(C)C)cc1 | 83.2% (inactive)
CCc1ccc(NC(=O)c2ccc(C3SCC(=O)N3CCc3ccccc3)cc2)cc1 (centres undefined) | 91.9% (inactive)
O=C1N[C@@H](Cc2ccccc2)C(=O)N2[C@H]3Nc4ccccc4[C@@]3([C@]34C[C@H]5C(=O)N[C@@H](Cc6ccccc6)C(=O)N5[C@H]3Nc3ccccc34)C[C@@H]12 | 86.8% (inactive)
CCOC(=O)CSc1nc(C)c(C(=O)OCC)s1 | 97.8% (inactive)
Cc1cc(C2N=C(N)Nc3nc4ccccc4n32)c(C)n1-c1ccccc1Cl (centres undefined) | 90.1% (inactive)
CN1OC(COC(=O)c2ccc(Cl)cc2Cl)CC1c1ccccc1 (centres undefined) | 94.3% (inactive)
CCC(C)Nc1nc2c(C)cccn2c(=O)c1C=Nc1ccc(OC)cc1 (centres undefined) | 91.5% (inactive)
CC(=O)O[C@H]1C[C@@]2(C)[C@@H](C[C@@H](O)[C@H]3[C@@]4(C)CC[C@@H](O)[C@@H](C)[C@@H]4CC[C@@]32C)/C1=C(\CCC=C(C)C)C(=O)O | 99.3% (inactive)
CN(CCCC1CCCC1)C(=O)CCc1nnc(-c2ccccc2)o1 | 83.9% (inactive)
O=C(Nc1ccc2nsnc2c1)NC1CCCCC1 | 104% (inactive)
COC(=O)c1ccc(-c2ncc(-c3cccc4ccccc34)o2)cc1 | 95.6% (inactive)
COc1cc(C)c(/C=C/C(C)=C/C=C/C(C)=C/C(=O)O)c(C)c1C | 88.1% (inactive)

Structure (SMILES) | viability
CC1(C)OC(=O)C(=NNc2ccc(Cl)cc2)C(=O)O1 | 94.5% (inactive)
Cc1ccc(NC(=O)c2cnc(SCC(=O)NCC3CCCO3)n(C)c2=O)cc1C (centres undefined) | 90.9% (inactive)
CCn1c(SCC(=O)OC2CCCCC2)nc2ccccc2c1=O | 95.4% (inactive)
Cn1c(CNc2nc(-c3ccccc3)cs2)nnc1SCC(=O)OC1CCCCC1 | 101% (inactive)
CCOc1ccc(NC(=S)Nc2cc(-c3ccccc3)[nH]n2)cc1 | 86.4% (inactive)
CCCc1ccc(NC(=O)C2CCN(c3cnccn3)CC2)cc1 | 95.8% (inactive)
CCCc1ncc(CN2CCCC(C(=O)Nc3ccc(-c4cccc(OC)c4)cc3)C2)cn1 (centres undefined) | 81.7% (inactive)
Cc1ccc(C)c(N2CCN(C(=O)c3ccc4nc(N5CCOCC5)sc4c3)CC2)c1 | 84.8% (inactive)
Cc1cc(C)c2nc(N3CCCC(C(=O)N4CCN(c5ncccn5)CC4)C3)sc2c1 (centres undefined) | 82.1% (inactive)
C[C@]12CCC(=O)C[C@@H]1CC[C@@H]1[C@@H]2CC[C@]2(C)C=CC[C@@H]12 | 92.2% (inactive)
NC(=O)N1CCC2(CC1)NC(=O)N(c1ccccc1)N2 | 91.9% (inactive)
Cc1cc(C)nc(-n2nc(C)cc2NC(=O)CN2CCC(C)CC2)n1 | 91.8% (inactive)
O=C(c1cc2cc(F)ccc2[nH]1)N(Cc1cccnc1)CC1CCCN(C2CCCCC2)C1 (centres undefined) | 84.5% (inactive)
CC1(CCc2ccccc2)NC(=S)N(c2ccc(Cl)cc2)N1 (centres undefined) | 89.4% (inactive)
COC(=O)CSc1nnc(CNc2ccc(Cl)cc2)n1-c1ccccc1 | 94.6% (inactive)
O=C(C[n+]1ccc(C(=O)N/N=C/c2ccc(O)cc2)cc1)c1ccccc1 | 103% (inactive)
COc1ccccc1-n1cc2c([N+](=O)[O-])cc([N+](=O)[O-])cc2n1 | 103% (inactive)
Nc1cc([N+](=O)[O-])cc2oc(-c3ccccc3)cc12 | 83.1% (inactive)
CCCCNc1nc(N(C)c2ccccc2)nc(-n2ccnc2)n1 | 85.3% (inactive)
O=C(CSc1nc2cc(Cl)ccc2o1)c1cccs1 | 96.2% (inactive)
COC(=O)c1ccc(CSc2nc3cc(Cl)ccc3o2)cc1 | 101% (inactive)
